Screens from PubChem.
sEH inhibitor = blocks human soluble epoxide hydrolase activity | P34913 | recombinant human sEH enzymatic activity assay | inhibition, % at 2 µM | actives 0.34% (n = 91,000) | AID 707; in the data active = inhibition above about 80%
Target sequence (P34913 whole entry, looked up): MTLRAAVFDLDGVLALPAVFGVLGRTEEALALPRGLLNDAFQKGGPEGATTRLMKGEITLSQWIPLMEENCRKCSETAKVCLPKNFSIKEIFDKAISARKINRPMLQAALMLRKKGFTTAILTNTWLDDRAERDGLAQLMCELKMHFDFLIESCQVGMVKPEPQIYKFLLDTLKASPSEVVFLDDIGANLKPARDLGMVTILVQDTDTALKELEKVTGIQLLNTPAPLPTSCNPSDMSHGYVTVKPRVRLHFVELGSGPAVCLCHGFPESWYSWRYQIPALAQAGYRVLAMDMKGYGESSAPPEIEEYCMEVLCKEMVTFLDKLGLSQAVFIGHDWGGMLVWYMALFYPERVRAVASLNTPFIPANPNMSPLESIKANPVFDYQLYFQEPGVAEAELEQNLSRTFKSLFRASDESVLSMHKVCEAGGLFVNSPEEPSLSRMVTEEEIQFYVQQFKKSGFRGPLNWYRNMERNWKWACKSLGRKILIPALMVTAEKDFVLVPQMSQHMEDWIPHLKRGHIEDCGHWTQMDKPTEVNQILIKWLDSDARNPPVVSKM
CYP2C9 inhib = inhibitors of human CYP2C9. P11712. AID 777. CYP2C9 Supersomes, luciferin-H conversion, luminescence. actives 20% (n = 96,000). inhibition, % at 5 µM;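 active = blocking of liver enzyme CYP2C9 beyond about 50% at 5 µM, limit read from the data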
CYP2C19 activ = increases human CYP2C19 enzyme activity. P33261. recombinant CYP2C19, luciferin-H EGE luminescence; hits give high values; 0 = fully inhibited enzyme, 1 = untreated enzyme. activation factor at 5 µM. 96,000 tested, under 10 active. AID 1025;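 active = activation factor of at least 2 at 5 µM in the primary screen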;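 also: 0 = wells with 2.5 mM tranylcypromine and 1 = vehicle-only wells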
CYP2C9 activ = increases human cytochrome P450 2C9 activity; actives 1.4% (n = 96,000); activation factor at 5 µM; recombinant CYP2C9, luciferin-H conversion, luminescence; hits give high values; factor 1 = untreated enzyme, 0 = blocked;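 active = activation factor of 2 or more for CYP2C9 at a 5 µM dose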;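 also: 0 = sulfaphenazole-blocked wells and 1 = vehicle-only wells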
sEH activator = increases human soluble epoxide hydrolase activity. P34913. purified human sEH enzymatic activity, activator screen. activation, % at 2 µM. actives 0.04% (n = 91,000); in the data active = activation above about 37%
CYP2C19 inh = blocks human cytochrome P450 2C19. CYP2C19 Supersomes, luciferin-H EGE luminescence, 30 min. inhibition, % at 5 µM. actives 21% (n = 96,000). AID 778. P33261;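 active = CYP2C19 inhibition above a set limit at 5 µM in the primary screen, cut at about 50% in these data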;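 also: plate controls were negative control wells for no effect and 2.5 mM tranylcypromine positive control for full effect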
* marks the source's active call; other numbers are inactive results; · = not tested or not shown. Hits are enriched below; roughly 27% of the tested compounds scored in any of these assays.

SMILES	sEH inhibitor	CYP2C9 inhib	CYP2C19 activ	CYP2C9 activ	sEH activator	CYP2C19 inh
O=S(=O)(c1ccc(F)cc1)N1CN(Cc2ccco2)c2nc3ccccc3nc21	7	60*	0.2	0.4	-5	82*
Cc1ccnc(Nc2nc(-c3c(C)nc4sccn34)cs2)c1	9	25	0.7	0.8	-10	26
O=C(COc1ccc(Br)cc1)Nc1ccc(-c2nnc(-c3ccco3)o2)cc1	12	33	0.4	0.7	-13	64*
OCc1nn2c(c1Br)NC(c1ccccc1)CC2C(F)(F)F (configuration not stated)	-7	74*	0.3	0.3	10	71*
Cn1cccc1Cc1nnc(SCC(=O)Nc2cccc(F)c2)n1-c1ccc(F)cc1	·	22	0.7	0.8	·	29
O=C(CCn1nnc2ccccc21)Nc1nnc(COc2ccccc2F)s1	25	10	0.7	0.9	-24	32
COC(=O)c1ccc(OCC(=O)c2ccc(O)cc2O)cc1	·	19	0.6	0.8	·	38
COc1ccc2c(c1)CCc1c(C(=O)NCc3ccco3)noc1-2	·	-41	0.4	1.4	·	62*
Cc1cccc(-n2ncc3c(NCc4ccccc4)ncnc32)c1	·	13	0.9	0.9	·	9
COc1cccc(NS(=O)(=O)c2ccc3[nH]cc(C(=O)NCCN4CCOCC4)c(=O)c3c2)c1	0	46	0.9	0.5	-3	7
O=C(NCCOC12CC3CC(CC(C3)C1)C2)c1cccc(Br)c1	26	30	0.3	0.7	-24	72*
CC(=O)NC12CC3CC(C1)CC(C(=O)OCC(=O)Nc1ncc(Cl)cc1Cl)(C3)C2	5	·	·	·	-6	·
c1ccc(-n2nnnc2-c2cnc(-c3ccncc3)nc2-c2cccs2)cc1	-6	·	·	·	6	·
CC1(C)Cc2c(cnn2-c2ccccc2)-c2c1c1ccccc1n2CC(O)CBr (configuration not stated)	12	55*	0.5	0.5	-8	53*
CSc1nc2ccc(S(=O)(=O)Nc3c(C)n(C)n(-c4ccccc4)c3=O)cc2s1	-5	32	0.8	0.7	3	22
Cc1onc(-c2ccccc2)c1C(=O)OCC(=O)Nc1ccc2c(c1)OCO2	14	52*	0.5	0.5	-14	54*
CCCn1c(NC(=O)c2cccc(C)c2C)nc2ccccc21	-4	17	0.3	0.8	4	75*
CC(=O)Nc1sc(C)c(C)c1CN1CCN(S(=O)(=O)c2ccccc2)CC1	·	6	0.9	0.9	·	9
COc1ccc2oc(=O)c(C(=O)N3CCN(c4ccccc4C)CC3)cc2c1	-1	0	1	1	1	1
CS(=O)(=O)N1CCC(C(=O)NCc2ccncc2)CC1	-18	59*	0.8	0.4	17	16
CN1CCN(Cn2cc(/C=C/C(=O)c3ccccc3)c3ccccc32)CC1	21	96*	0.2	0	-20	81*
Cc1nn(-c2ccccc2)c(Cl)c1C(=O)OC(C)C(=O)Nc1ccc2c(c1)OCO2 (configuration not stated)	-6	79*	0.1	0.2	6	85*
COCCNC(=O)C(=O)N/N=C/c1ccccc1C(F)(F)F	8	·	·	·	-6	·
CCCOc1ccc(C2C(C(=O)c3ccc(C)o3)=C(O)C(=O)N2Cc2cccnc2)cc1 (configuration not stated)	2	59*	1.1	0.4	-4	-10
COCCn1c(N)c(C(=O)NCC2CCCO2)c2nc3ccccc3nc21 (configuration not stated)	·	21	0.8	0.8	·	20
SMILES	sEH inhibitor	CYP2C9 inhib	CYP2C19 activ	CYP2C9 activ	sEH activator	CYP2C19 inh
C/C=C/c1ccc(OCCSc2nc(C)cc(=O)[nH]2)c(OC)c1	·	53*	0.8	0.5	·	16
O=C(COC(=O)c1cccs1)NC1CCCCC1	-3	18	0.1	0.8	4	92*
CC1Cc2ccccc2N1C(=O)CN1CCc2ccccc2C1 (configuration not stated)	·	36	0.1	0.6	·	92*
CCOC(=O)C1=C(C)NC(SCC(=O)Nc2cc(C)on2)=C(C#N)C1c1cccs1 (configuration not stated)	11	95*	0.1	0.1	-8	91*
O=C(Cn1c(NCCO)nc2ccccc21)c1ccco1	-9	-6	1	1.1	10	-4
Cc1ccc2nc(-c3ccccn3)cc(C(=O)NC3CCN(C)CC3)c2c1	-6	11	1	0.9	9	-3
Cc1ccc(C)n1-c1sc2c(c1C#N)CCC(C)C2 (configuration not stated)	-15	7	0.9	0.9	13	6
CCCc1ccc(Oc2cn[nH]c2-c2ccc(O)cc2O)cc1	-8	89*	0	0.1	9	96*
NC(=O)NCCC1=CCCCC1	0	5	1	0.9	1	-1
COCC(=O)Nc1ccc(C(C)C)cc1	-9	7	0.8	0.9	7	16
Cn1c(SCC(=O)n2c3c(c4ccccc42)CCCC3)nnc1-c1ccccc1	-18	-100	0.3	2*	16	69*
C=CCn1c(N)cc(=O)nc1SCC(=O)NC(C)c1ccccc1 (configuration not stated)	-1	-16	0.5	1.2	7	52*
COc1cc(NC(=O)c2ccccc2)c(OC)cc1NC(=O)CN1CCN(c2ccccn2)CC1	1	26	0.9	0.7	-1	15
Cc1c(Cl)cccc1NC(=O)COc1ccc(S(=O)(=O)N2CCOCC2)cc1	-13	39	0.9	0.6	11	11
CCOC(=O)c1ccc(NC(=O)c2cn(-c3ccccc3)nc2-c2ccncc2)cc1	-4	31	0.8	0.7	6	15
CCOc1ccc(CC(C(N)=O)C(N)=O)cc1CN(C)C	·	-5	1.1	1.1	·	-11
Cc1cc(C(=O)CSc2nnc(-c3ccco3)o2)c(C)n1CC1COc2ccccc2O1 (configuration not stated)	·	78*	0	0.2	·	100*
CCOc1ccc(-c2cc(CCCC(=O)NCCc3ccccc3)no2)cc1	48	50*	0.6	0.5	-47	42
COc1cccc(C2=NOC(C(=O)NCCN3CCOCC3)C2)c1 (configuration not stated)	3	3	1.1	1	-4	-6
CC(C)(C)C(=O)[C@@H]1[C@@H]2C(=O)N(C3CCCCC3)C(=O)[C@@H]2[C@H]2c3ccccc3C=CN12	-1	82*	0.3	0.2	0	66*
O=C(OCCN1C(=O)c2ccccc2C1=O)c1cc(=O)[nH]c2ccccc12	-7	20	0.7	0.8	5	25
C=CCn1c(SCc2ccccc2)nc2scc(-c3ccc(C)o3)c2c1=O	-4	27	0.9	0.7	7	12
O=C(c1cccc(F)c1)N1CCN(S(=O)(=O)c2ccccc2)CC1	-17	-1	0.2	1	17	76*
